This is a sample that favours compounds with a hit; in the whole collection about 6.9% have one here.
KB-3-1 tox: kills parental KB-3-1 adenocarcinoma cells | KB-3-1 viability, CellTiter-Glo ATP luminescence, 72 h | Potency, µM (top dose mostly 46.1 µM), usual class: cytotoxic | 400,000 tested, 1.4% active | AID 1347075; note: potency is the fitted concentration of half-maximal effect; % is set by controls: 0 for no effect and ±100 for the full control effect; nearly all actives have a fitted effect of over 60% in size
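Using CellTiter-Glo luminescence, growth of non-resistant KB-3-1 adenocarcinoma cells is assessed 72 h after pin-tool compound addition at 37 °C. Normalized responses across the concentration series yield fitted curves.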
SW480 rereplic: induces DNA re-replication in SW480 colon adenocarcinoma cells | Potency, µM (top dose mostly 46.1 µM), inactives show at the top dose re-replication activation, most hits filed as activators | 340,000 tested, 1.8% active | SW480 DNA re-replication, Hoechst DNA content imaging, 48 h | AID 624297; note: potency is the fitted concentration of half-maximal effect; % of control where 0% means no effect; nearly all actives have a fitted effect of over 55% in size
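Per well, 250 cells were exposed to pinned compound for 48 hr. Nuclear DNA was visualised with Hoechst (40 min, 37 C) and total object intensity recorded by fluorescence scanning.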
Giardia killer: kills Giardia lamblia; Giardia lamblia trophozoite viability; 340,000 tested, 0.15% active; activity change, % at 7.66 µM, hits read low; AID 540267; in the data active = activity change below about -80%; inconclusive = between about -30% and that limit;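 note: parasites exposed to compound for two days anaerobically before the ATP read; % is set by controls: 0 for no effect and ±100 for the full control effect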
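Trophozoites 100 cells/well + cpd; 48 hrs, 37 deg C, anaerobic. ATPLite 1-Step added, 15-30 min RT, luminescence read (ATP-based viability).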
ASM inhibitor: human S-ASM enzyme inhibition | AID 504937 | placental ASM, HMU-PC fluorogenic substrate, 60 min | Potency, µM (highest dose often 57.5 µM), without a hit: at the top dose activity change, negative = inhibition, hits mostly inhibitors | 340,000 tested, 0.006% active | P17405; note: potency is the fitted concentration of half-maximal effect
Target sequence (P17405 47-631 limits assumed): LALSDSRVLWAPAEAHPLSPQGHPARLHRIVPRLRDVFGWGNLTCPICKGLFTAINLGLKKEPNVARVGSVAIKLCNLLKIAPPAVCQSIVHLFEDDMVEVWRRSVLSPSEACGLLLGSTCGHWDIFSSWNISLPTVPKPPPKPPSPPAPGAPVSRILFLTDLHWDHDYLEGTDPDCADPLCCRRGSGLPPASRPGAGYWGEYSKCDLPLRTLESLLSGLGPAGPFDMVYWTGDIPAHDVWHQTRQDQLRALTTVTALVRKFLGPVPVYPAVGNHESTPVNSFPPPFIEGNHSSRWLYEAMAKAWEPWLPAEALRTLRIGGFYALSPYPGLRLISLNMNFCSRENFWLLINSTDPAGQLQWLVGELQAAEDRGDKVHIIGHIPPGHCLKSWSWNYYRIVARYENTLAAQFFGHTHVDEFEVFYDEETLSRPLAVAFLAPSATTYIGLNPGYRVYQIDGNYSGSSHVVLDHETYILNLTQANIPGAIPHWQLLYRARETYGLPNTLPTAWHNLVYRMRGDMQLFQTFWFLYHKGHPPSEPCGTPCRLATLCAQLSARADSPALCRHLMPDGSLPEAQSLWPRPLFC
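Human placenta-derived ASM enzyme was preincubated with compound for 10 minutes at room temperature, then given fluorogenic substrate HMU-PC0 (9 uM final) for 60 minutes at 37 °C; a pH 10 stop preceded fluorescence reading at Ex 386/Em 447 nm.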
KB-V1 cytotox: KB-V1 MDR subline cytotoxicity; Potency, µM (highest dose often 46.1 µM), most hits filed as cytotoxic; KB-V1 MDR cells viability, CellTiter-Glo, 72 h; 400,000 tested, 3.4% active; AID 1347076; note: potency is the fitted concentration of half-maximal effect; % is set by controls: 0 for no effect and ±100 for the full control effect; nearly all actives have a fitted effect of over 60% in size
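Drug-selected KB-V1 cells, grown in DMEM lacking phenol red with 10% FBS, receive compound titrations; after three days at 37 degrees C, surviving cell ATP is quantified by CellTiter-Glo luminescence and responses normalized and curve-fitted.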
MCF10A rerep: inducers of DNA re-replication in MCF 10A breast cells | MCF 10A DNA re-replication, Hoechst nuclear intensity, 48 h | Potency, µM (titrated, usually from 46.1 µM), inactives show top-dose activity, positive = re-replication, hits mostly activators | 350,000 tested, 2.9% active | AID 624296; note: potency is the fitted concentration of half-maximal effect; % of control where 0% means no effect; nearly all actives have a fitted effect of over 50% in size
* = called active by the depositor; i = inactive; ? = inconclusive; . = not tested or not shown. Unless noted, calls come from the whole dose curve; as a rule, active = well fitted curve in the direction sought with a large enough effect; inconclusive = small, poorly fitted or top-dose-only effect, or another doubt; inactive = no such curve, though single readings can be large; an effect the other way counts as inactive or inconclusive.

SMILES	KB-3-1 tox	SW480 rereplic	Giardia killer	ASM inhibitor	KB-V1 cytotox	MCF10A rerep
CC(=O)Nc1nc2cc3c(cc2s1)OCCO3	?	2%	1	-12%	i	-2%
Cc1ccc(C(=O)NCC(c2ccc(F)cc2)N2CCOCC2)cc1S(=O)(=O)N1CCOCC1 (centres undefined)	i	-2%	16	0%	21µM*	7%
CC(NC(=O)c1cccnc1)C(=O)O (centres undefined)	i	1µM*	-17	8%	i	-9%
COc1cc(/C=N/NC(=O)c2ccc(COc3ccccc3Cl)o2)cc(Br)c1O	i	-12%	9	-11%	i	7%
CN(CC(=O)Nc1c(Cl)cccc1Cl)C(=O)c1cc(-c2cccs2)nn1-c1ccccc1	i	0%	-2	-3%	4.1µM*	?
CC1CC(C)CN(c2ncc3c(n2)CC(c2ccccc2)CC3=O)C1 (centres undefined)	i	3%	-7	-2%	i	?
COc1ccc(COc2cc(-c3cccc(OC)c3)nc3ccc(N)cc23)cc1	?	1.5µM*	-9	i	5.8µM*	0.73µM*
CC(C)(C)NC(=O)C(c1ccc(O)cc1)N(C(=O)Cn1nnc(-c2ccc(F)cc2)n1)c1ccccc1F (centres undefined)	?	16%	-2	-3%	i	19%
CCc1nnc(NC(=O)CC23CC4CC(CC(Br)(C4)C2)C3)s1	i	1%	19	-2%	i	-3%
Cc1cc(C(=O)CCl)c(C)n1Cc1ccco1	i	?	24	-1%	i	?
CC(=O)N1Cc2cc(C(=O)NCC(F)(F)F)nc(-c3cccc(-c4cccnc4)c3)c2[C@H]1CCO	i	.	.	.	i	.
NC(=O)c1sc2nc(-c3ccccc3)c3c(c2c1N)CCCC3	i	15µM*	8	423%	i	21µM*
CCCN1CCN(c2ncnc3sc(C(=O)Nc4ccc(C(C)C)cc4)c(C)c23)CC1	i	.	.	.	i	.
COc1ccc(-c2cc3ccccc3oc2=O)cc1NC(=O)c1ccc([N+](=O)[O-])o1	?	9.2µM*	-94*	-2%	?	7.3µM*
O=C(NC(=S)Nc1ccc(CN2CCOCC2)cc1)c1ccc2c(c1)OCCO2	18µM*	?	31	-4%	21µM*	?
CN1CCN(C2=C(Cl)C(=O)c3ccccc3C2=O)CC1	?	5.2µM*	12	-2%	?	4.1µM*
Cc1ccc(-c2c(C(=O)N3CCN(c4cccc(C)c4C)CC3)oc(=O)c3ccccc23)cc1	i	.	.	.	i	.
O=c1c2cc(Br)ccc2nc(-c2cccc(C(F)(F)F)c2)n1O	2.9µM*	11%	13	-1%	2.3µM*	?
CCCCc1c(-c2ccccc2Br)ncn1CCc1ccccc1OC	?	.	.	.	15µM*	.
Nc1nc(N)c2c(OCc3ccc(C(F)(F)F)cc3)cccc2n1	?	.	.	.	i	.
COc1ccc(C2C(C#N)=C(N)N(c3sc4c(c3C#N)CCCC4)C3=C2C(=O)CC(C)(C)C3)cc1OC (centres undefined)	i	8%	-20	-4%	i	7%
CCN(Cc1ccc(OC)c(F)c1)C(=O)CCl	?	16µM*	-7	0%	?	?
O=C(CCl)Nc1cc(-c2ccccc2)nn1-c1ccccc1	?	?	7	2%	7.3µM*	?
COc1ccccc1CCC(=O)O	i	.	.	.	i	.
CCOCC(=O)N1CCN(c2ccc([N+](=O)[O-])cc2)CC1	i	-1%	16	-4%	18µM*	3%
Cc1ccc(CS(=O)(=O)c2cn(CC(=O)N(C)c3ccccc3)c3ccccc23)cc1	i	.	.	.	i	.
COC(=O)c1sc(NC(=O)c2c(C)noc2C)nc1C	i	-8%	-11	1%	i	-32%
Fc1cc(F)c2nc(Nc3nc4cc5c(cc4s3)OCO5)sc2c1	i	-17%	-13	112%	i	15µM*
O=C(Cc1sc(Nc2ccccc2)nc1-c1ccccc1)NCc1ccccc1	16µM*	?	1	-11%	?	?
CCOC(=O)c1noc2ncn(CC(=O)Nc3cccc(Cl)c3)c(=O)c12	i	.	.	.	i	.
